What was measured:
U-2932 [1] = assay: growth inhibition by drug alone (1 - RLU/untreated control) (fraction); higher = stronger inhibition; details: 177Lu-lilotomab satetraxetan 0 ug/ml
Summary of the method: (§1)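 A radiolabelled anti-CD37 antibody conjugate (~600 MBq/mg) was applied for 18 h at 0.5 µg/ml to RIVA and 1 µg/ml to U-2932 cells, with untreated cells run alongside. All cells were washed and seeded at 3,000 cells/well onto library-printed plates at 10/100 nM (RIVA) or 10/1,000 nM (U-2932). Growth inhibition was based on RealTime-Glo luminescence compared with untreated no-drug wells. Daily reads began on day 3 after 1 h at 37°C, with each value being 1 − RLU/mean of the 48 such wells on that plate.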

RIVA [2] = assay: as above; details: 177Lu-lilotomab satetraxetan 0 ug/ml
Summary of the method: as §1

U-2932 [3] = assay: growth inhibition by drug plus 177Lu-lilotomab satetraxetan (1 - RLU/untreated control) (fraction); higher = stronger inhibition; details: 177Lu-lilotomab satetraxetan 1 ug/ml
Summary of the method: as §1

RIVA [4] = assay: as above; details: 177Lu-lilotomab satetraxetan 0.5 ug/ml
Summary of the method: as §1

SMILES	growth inhibition by drug alone (U-2932 [1]; 10 nM, time (day): 3)	growth inhibition by drug alone (U-2932 [1]; 10 nM, time (day): 4)	growth inhibition by drug alone (U-2932 [1]; 10 nM, time (day): 5)	growth inhibition by drug alone (U-2932 [1]; 10 nM, time (day): 6)	growth inhibition by drug alone (U-2932 [1]; 1000 nM, time (day): 3)	growth inhibition by drug alone (U-2932 [1]; 1000 nM, time (day): 4)	growth inhibition by drug alone (U-2932 [1]; 1000 nM, time (day): 5)	growth inhibition by drug alone (U-2932 [1]; 1000 nM, time (day): 6)	growth inhibition by drug alone (RIVA [2]; 10 nM, time (day): 3)	growth inhibition by drug alone (RIVA [2]; 10 nM, time (day): 4)	growth inhibition by drug alone (RIVA [2]; 10 nM, time (day): 5)	growth inhibition by drug alone (RIVA [2]; 10 nM, time (day): 6)	growth inhibition by drug alone (RIVA [2]; 100 nM, time (day): 3)	growth inhibition by drug alone (RIVA [2]; 100 nM, time (day): 4)	growth inhibition by drug alone (RIVA [2]; 100 nM, time (day): 5)	growth inhibition by drug alone (RIVA [2]; 100 nM, time (day): 6)	growth inhibition by drug plus 177Lu-lilotomab satetraxetan (U-2932 [3]; 10 nM, time (day): 3)	growth inhibition by drug plus 177Lu-lilotomab satetraxetan (U-2932 [3]; 10 nM, time (day): 4)	growth inhibition by drug plus 177Lu-lilotomab satetraxetan (U-2932 [3]; 10 nM, time (day): 5)	growth inhibition by drug plus 177Lu-lilotomab satetraxetan (U-2932 [3]; 10 nM, time (day): 6)	growth inhibition by drug plus 177Lu-lilotomab satetraxetan (U-2932 [3]; 1000 nM, time (day): 3)	growth inhibition by drug plus 177Lu-lilotomab satetraxetan (U-2932 [3]; 1000 nM, time (day): 4)	growth inhibition by drug plus 177Lu-lilotomab satetraxetan (U-2932 [3]; 1000 nM, time (day): 5)	growth inhibition by drug plus 177Lu-lilotomab satetraxetan (U-2932 [3]; 1000 nM, time (day): 6)	growth inhibition by drug plus 177Lu-lilotomab satetraxetan (RIVA [4]; 10 nM, time (day): 3)	growth inhibition by drug plus 177Lu-lilotomab satetraxetan (RIVA [4]; 10 nM, time (day): 4)	growth inhibition by drug plus 177Lu-lilotomab satetraxetan (RIVA [4]; 10 nM, time (day): 5)	growth inhibition by drug plus 177Lu-lilotomab satetraxetan (RIVA [4]; 10 nM, time (day): 6)	growth inhibition by drug plus 177Lu-lilotomab satetraxetan (RIVA [4]; 100 nM, time (day): 3)	growth inhibition by drug plus 177Lu-lilotomab satetraxetan (RIVA [4]; 100 nM, time (day): 4)	growth inhibition by drug plus 177Lu-lilotomab satetraxetan (RIVA [4]; 100 nM, time (day): 5)	growth inhibition by drug plus 177Lu-lilotomab satetraxetan (RIVA [4]; 100 nM, time (day): 6)
CCOc1cc(C(=O)Nc2ccc(Cl)c(-c3nc4ccccc4[nH]3)c2)cc(OCC)c1OCC	-0.0835	0.00922	-0.0921	-0.101	0.0527	0.106	0.057	0.0205	0.0892	0.061	0.00986	-0.126	0.409	0.248	0.22	0.167	-0.0124	0.0291	0.0337	0.147	0.147	0.267	0.28	0.362	0.452	0.548	0.564	0.568	0.625	0.648	0.668	0.654
c1ccc(-c2nn3c(c2-c2ccnc4cc(OCCN5CCOCC5)ccc24)CCC3)nc1	0.0304	0.0254	0.0259	-0.126	0.0168	-0.0245	-0.0928	-0.157	-0.0878	-0.000924	-0.142	-0.487	-0.472	-0.252	-0.3	-0.522	0.0114	0.0692	0.139	0.155	-0.0195	0.0208	0.0497	0.121	0.46	0.581	0.585	0.558	0.237	0.413	0.439	0.459
NC(=O)Nc1sc(-c2ccc(F)cc2)cc1C(N)=O	0.0734	0.0553	0.0297	-0.262	0.197	0.229	0.176	0.239	-0.0481	-0.0689	-0.274	-0.781	-0.446	-0.283	-0.285	-0.444	0.0182	0.0728	0.0938	0.118	0.334	0.356	0.397	0.502	0.484	0.574	0.584	0.586	0.259	0.411	0.413	0.434
O=C(CCCCCCC(=O)Nc1ccccc1)NO [Vorinostat (SAHA)]	-0.0182	-0.0297	-0.0883	-0.201	0.818	0.762	0.691	0.615	-0.119	-0.189	-0.294	-0.432	-0.132	-0.192	-0.199	-0.285	-0.0269	0.0202	0.0234	0.0225	0.849	0.817	0.786	0.742	0.465	0.518	0.537	0.553	0.523	0.578	0.586	0.591
CN(NC(=O)CC(=O)NN(C)C(=S)c1ccccc1)C(=S)c1ccccc1 [Elesclomol]	0.796	0.791	0.818	0.825	0.982	0.982	0.983	0.984	0.97	0.964	0.963	0.964	0.976	0.976	0.975	0.974	0.854	0.88	0.914	0.935	0.983	0.982	0.984	0.987	0.972	0.968	0.972	0.974	0.987	0.988	0.987	0.988
N#CC1(c2ccc(NC(=O)c3cccnc3NCc3ccncc3)cc2)CCCC1 [Apatinib (YN968D1)]	0.0813	0.0775	0.0186	-0.0775	-0.000689	0.0222	-0.108	-0.279	-0.0437	0.0236	-0.0386	-0.253	-0.0842	-0.0337	-0.084	-0.223	0.0626	0.101	0.109	0.137	-0.0473	0.0612	0.0296	0.0686	0.491	0.579	0.593	0.615	0.497	0.559	0.555	0.524
Cc1ccc(-n2nc(C(C)(C)C)cc2NC(=O)Nc2ccc(OCCN3CCOCC3)c3ccccc23)cc1 [BIRB 796 (Doramapimod)]	0.238	0.206	0.0293	0.0019	0.274	0.272	0.208	0.2	0.117	0.131	0.0641	-0.0577	-0.00598	0.0829	0.0349	-0.0954	0.173	0.182	0.252	0.301	0.273	0.29	0.32	0.408	0.669	0.691	0.702	0.711	0.407	0.527	0.521	0.528
